The panel holds about 79,000 compounds, 15% with a hit somewhere; the sample as a whole holds those more often. The source made the active and inactive calls. Cut-off read from the data, not from the text of the source: active = growth inhibition above about 70%; inactive = the rest.
Experiments:
[1] = NCI Yeast Anticancer Drug Screen. Data for the rad52 strain (AID 147);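 note: 0% = growth of vehicle-treated control cultures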; settings: S. cerevisiae rad52 mutant growth inhibition, stronger effect = higher value
Method in brief: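 Screen used a yeast mutant impaired in DNA repair. After compound exposure, growth was measured. Values reflect inhibition compared with vehicle-treated cells.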

[2] = NCI Yeast Anticancer Drug Screen. Data for the wt1 strain (AID 149);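 note: 0% = growth of vehicle-treated wt1 cultures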; settings: S. cerevisiae wt1 strain (SPY 50644) growth inhibition, stronger effect = higher value
Method in brief: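 Readout: yeast growth inhibition, normalised to vehicle controls, in the wt1 strain exposed to test compounds.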

[3] = NCI Yeast Anticancer Drug Screen. Data for the rad50EPP+ strain (AID 151);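 note: 0% = growth of vehicle-treated control cultures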; settings: S. cerevisiae rad50 mutant strain, stronger effect = higher value
Method in brief: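 Exposing the rad50EPP+ strain to each compound, growth was compared with vehicle-only cultures to give inhibition.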

[4] = NCI Yeast Anticancer Drug Screen. Data for the rad50 strain (AID 155);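 note: 0% = growth of vehicle-only cultures of the same strain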; settings: S. cerevisiae rad50 strain growth inhibition, stronger effect = higher value
Method in brief: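 Compounds were tested on a yeast strain with an engineered DNA damage repair alteration; the reported value is growth inhibition normalised to vehicle treatment.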

[5] = NCI Yeast Anticancer Drug Screen. Data for the mec2-1 strain (AID 157); settings: S. cerevisiae mec2-1 strain, stronger effect = higher value
Method in brief: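 Readout is yeast growth inhibition, normalised to vehicle-treated controls, in the mec2-1 strain exposed to compound.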

[6] = NCI Yeast Anticancer Drug Screen. Data for the rad14 strain (AID 159);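 note: 0% = growth of vehicle-treated control cultures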; settings: S. cerevisiae rad14 strain growth inhibition, stronger effect = higher value
Method in brief: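 Compound-treated yeast with a defined DNA-repair lesion; growth inhibition normalised to vehicle-treated cultures.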

[7] = NCI Yeast Anticancer Drug Screen. Data for the sgs1 mgt1 strain (AID 161);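 note: 0% = growth of cultures given vehicle only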; settings: S. cerevisiae sgs1 mgt1 strain, stronger effect = higher value
Method in brief: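 Compounds are added to genetically altered yeast, and growth is compared with cultures given vehicle alone to give percent inhibition.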

[8] = NCI Yeast Anticancer Drug Screen. Data for the CLN2oe strain (AID 163);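 note: 0% = growth of vehicle-only control cultures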; settings: S. cerevisiae CLN2oe strain, stronger effect = higher value
Method in brief: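 Values reflect how much compound exposure reduced yeast growth, referenced to vehicle-exposed cells. Assay organism is a strain with a defined genetic change affecting cell-cycle control.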

[9] = NCI Yeast Anticancer Drug Screen. Data for the cln2 rad14 strain (AID 165);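 note: 0% = growth equal to vehicle treated cultures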; settings: S. cerevisiae cln2 rad14 strain, stronger effect = higher value
Method in brief: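 Relative to vehicle controls, growth inhibition of compound-treated cln2 rad14 yeast was recorded.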

[10] = NCI Yeast Anticancer Drug Screen. Data for the bub3 strain (AID 167); settings: S. cerevisiae bub3 mutant strain, stronger effect = higher value
Method in brief: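 Growth of a checkpoint-deficient yeast mutant is measured after compound exposure. Values represent inhibition relative to vehicle.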

[11] = NCI Yeast Anticancer Drug Screen. Data for the wt2 strain (AID 169);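 note: 0% = growth of vehicle-treated yeast cultures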; settings: S. cerevisiae wt2 strain growth inhibition, stronger effect = higher value
Method in brief: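 Values express reduction in yeast growth under compound treatment, referenced to vehicle-treated cells.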

[12] = NCI Yeast Anticancer Drug Screen. Data for the mlh1 strain (AID 171);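 note: 0% = growth of vehicle-treated control cultures of the same strain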; settings: S. cerevisiae mlh1 strain growth inhibition, stronger effect = higher value
Method in brief: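 Steps: expose the defined-mutant yeast strain to compound; expose a parallel culture to vehicle; measure growth; express compound effect as inhibition relative to the vehicle culture.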

[13] = NCI Yeast Anticancer Drug Screen. Data for the mlh1 rad18 strain (AID 175); settings: S. cerevisiae mlh1 rad18 strain growth inhibition, stronger effect = higher value
Method in brief: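 Test agents were incubated with a yeast strain of defined genotype (DNA damage repair defect). Inhibition of growth was derived by comparison with vehicle-exposed cultures.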

[14] = NCI Yeast Anticancer Drug Screen. Data for the rad18 strain (AID 177); settings: S. cerevisiae rad18 mutant growth inhibition, stronger effect = higher value
Method in brief: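 A genetically defined yeast mutant impaired in DNA damage repair was treated with test compounds, then its growth was measured against cultures receiving vehicle alone.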

[15] = NCI Yeast Anticancer Drug Screen. Data for the mgt1 strain (AID 153); settings: S. cerevisiae mgt1 mutant growth inhibition, stronger effect = higher value
Method in brief: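 Genetically defined yeast (mgt1) treated with compound; inhibition of growth expressed against vehicle-treated controls.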

[16] = NCI Yeast Anticancer Drug Screen. Data for the sgs1 strain (AID 173);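 note: 0% = growth of vehicle-only control cultures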; settings: S. cerevisiae sgs1 mutant, stronger effect = higher value
Method in brief: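 Treat defined-mutant yeast with compound; measure growth; calculate inhibition relative to vehicle-treated cells.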

[17] = at 5.0 µM (retest, dose inferred, filed as 0.5)
[18] = at 50.0 µM (retest, dose inferred, filed as 5.0)

Measured: growth inhibition

CC(=O)OCC(C)Cc1cc2c(cc1Br)OCO2 (stereo not drawn)
active: [7]; [18] 72% | [7]; at 50.0 µM 91.3% | [11]; at 100.0 µM 89% | [13]; [18] 70% | [13]; at 50.0 µM 78.8%
inactive: [1]; at 1.2 µM -6% | [1]; at 3.7 µM -11% | [1]; at 11.0 µM -8% | [1]; at 33.0 µM -3% | [1]; at 100.0 µM 19% | [2]; at 1.2 µM 1% | [2]; at 3.7 µM -5% | [2]; at 11.0 µM 6% | [2]; at 33.0 µM -2% | [2]; at 100.0 µM -13% | [3]; at 1.2 µM -9% | [3]; at 3.7 µM -6% | [3]; at 11.0 µM 16% | [3]; at 33.0 µM 18% | [3]; at 100.0 µM 33% | [4]; at 1.2 µM -16% | [4]; at 3.7 µM -19% | [4]; [17] 2% | [4]; at 11.0 µM -23% | [4]; at 33.0 µM -13% | [4]; [18] 19% | [4]; at 50.0 µM 31.6% | [4]; at 100.0 µM 38% | [5]; at 1.2 µM -3% | [5]; at 3.7 µM -4% | [5]; [17] 0% | [5]; at 11.0 µM -6% | [5]; at 33.0 µM -11% | [5]; [18] 37% | [5]; at 50.0 µM 3.8% | [5]; at 100.0 µM -10% | [6]; at 1.2 µM 4% | [6]; at 3.7 µM -3% | [6]; at 11.0 µM 9% | [6]; at 33.0 µM 12% | [6]; at 100.0 µM 56% | [7]; [17] 1% | [8]; at 1.2 µM -7% | [8]; at 3.7 µM -9% | [8]; at 11.0 µM -16% | [8]; at 33.0 µM -16% | [8]; at 100.0 µM -15% | [9]; [17] -1% | [9]; [18] 12% | [9]; at 50.0 µM 4.65% | [10]; at 1.2 µM -2% | [10]; at 3.7 µM 3% | [10]; [17] 7% | [10]; at 11.0 µM 2% | [10]; at 33.0 µM 2% | [10]; [18] 43% | [10]; at 50.0 µM 19.8% | [10]; at 100.0 µM 21% | [11]; at 1.2 µM -1% | [11]; at 3.7 µM 0% | [11]; at 11.0 µM 7% | [11]; at 33.0 µM 20% | [12]; at 1.2 µM -21% | [12]; at 3.7 µM -8% | [12]; at 11.0 µM -10% | [12]; at 33.0 µM -11% | [12]; at 100.0 µM 62% | [13]; [17] 1% | [14]; at 1.2 µM -9% | [14]; at 3.7 µM -8% | [14]; at 11.0 µM -10% | [14]; at 33.0 µM -10% | [14]; at 100.0 µM 13%

CC(C)CCCC(C)C1CCC2C3CCC4=CC(=O)/C(=C\O)CC4(C)C3CCC12C (stereo not drawn)
inactive: [1]; at 1.2 µM 1% | [1]; at 3.7 µM 2% | [1]; at 11.0 µM 3% | [1]; at 33.0 µM 6% | [1]; at 100.0 µM 25% | [2]; at 1.2 µM 1% | [2]; at 3.7 µM 1% | [2]; at 11.0 µM 2% | [2]; at 33.0 µM 3% | [2]; at 100.0 µM 16% | [3]; at 1.2 µM 2% | [3]; at 3.7 µM -2% | [3]; at 11.0 µM -6% | [3]; at 33.0 µM -8% | [3]; at 100.0 µM -4% | [15]; at 1.2 µM -1% | [15]; at 3.7 µM 1% | [15]; at 11.0 µM 1% | [15]; at 33.0 µM 0% | [15]; at 100.0 µM 6% | [4]; at 1.2 µM 1% | [4]; at 3.7 µM 0% | [4]; [17] 5% | [4]; at 11.0 µM -2% | [4]; at 33.0 µM 0% | [4]; [18] 47% | [4]; at 50.0 µM 15.9% | [4]; at 100.0 µM 21% | [6]; at 1.2 µM 1% | [6]; at 3.7 µM 2% | [6]; at 11.0 µM 3% | [6]; at 33.0 µM 7% | [6]; at 100.0 µM 20% | [7]; [17] 7% | [7]; [18] 48% | [7]; at 50.0 µM 14.9% | [8]; at 1.2 µM -3% | [8]; at 3.7 µM -5% | [8]; at 11.0 µM -10% | [8]; at 33.0 µM -18% | [8]; at 100.0 µM 2% | [9]; [17] 0% | [9]; [18] 26% | [9]; at 50.0 µM 48.5% | [10]; at 1.2 µM 4% | [10]; at 3.7 µM -1% | [10]; [17] 6% | [10]; at 11.0 µM -10% | [10]; at 33.0 µM -9% | [10]; [18] 54% | [10]; at 50.0 µM 47.8% | [10]; at 100.0 µM 21% | [11]; at 1.2 µM 2% | [11]; at 3.7 µM 0% | [11]; at 11.0 µM 2% | [11]; at 33.0 µM 1% | [11]; at 100.0 µM 10% | [12]; at 1.2 µM -1% | [12]; at 3.7 µM -2% | [12]; at 11.0 µM -3% | [12]; at 33.0 µM -2% | [12]; at 100.0 µM 15% | [16]; at 1.2 µM 0% | [16]; at 3.7 µM -1% | [16]; at 11.0 µM -1% | [16]; at 33.0 µM 3% | [16]; at 100.0 µM 29% | [13]; [17] 2% | [13]; [18] 52% | [13]; at 50.0 µM 26.1% | [14]; at 1.2 µM 3% | [14]; at 3.7 µM 3% | [14]; at 11.0 µM 2% | [14]; at 33.0 µM 6% | [14]; at 100.0 µM 28%

Source: PubChem BioAssay (NCI)
